Hits are enriched below; roughly 17% of the tested compounds scored in any of these assays.
TDP1 block – blocks human tyrosyl-DNA phosphodiesterase 1 | Q9NUW8 | recombinant TDP1, AlphaScreen DNA substrate cleavage | Potency, µM (series often up to 130 µM), for the others: top-dose activity change, negative = inhibition, usual class: inhibitors | 350,000 tested, 0.28% active | AID 485290; note: % is set by controls: 0 for no effect and ±100 for the full control effect; nearly all actives have a fitted effect of over 40% in size
Target sequence (Q9NUW8 whole entry, looked up): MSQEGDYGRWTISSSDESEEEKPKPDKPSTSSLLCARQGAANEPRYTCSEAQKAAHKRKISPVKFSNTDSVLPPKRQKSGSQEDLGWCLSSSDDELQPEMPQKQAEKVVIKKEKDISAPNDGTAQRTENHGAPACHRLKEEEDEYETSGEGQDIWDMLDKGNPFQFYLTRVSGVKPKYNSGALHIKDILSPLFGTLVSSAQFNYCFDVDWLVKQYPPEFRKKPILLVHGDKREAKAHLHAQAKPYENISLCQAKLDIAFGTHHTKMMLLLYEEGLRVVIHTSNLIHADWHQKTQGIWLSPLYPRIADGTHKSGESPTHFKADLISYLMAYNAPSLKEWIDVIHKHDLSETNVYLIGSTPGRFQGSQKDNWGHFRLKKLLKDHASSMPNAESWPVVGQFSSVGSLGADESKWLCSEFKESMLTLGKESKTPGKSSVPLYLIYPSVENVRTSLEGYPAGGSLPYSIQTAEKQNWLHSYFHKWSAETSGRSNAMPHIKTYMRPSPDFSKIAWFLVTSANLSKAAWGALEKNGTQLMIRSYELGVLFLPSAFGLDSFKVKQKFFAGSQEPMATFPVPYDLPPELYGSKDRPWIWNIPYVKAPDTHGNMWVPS
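Recombinant human Tdp1 (E. coli-expressed, 1 nM final) preincubated with compounds 15 min at room temperature, then 5'-biotin/3'-phosphotyrosine-FITC DNA substrate (15 nM final) added for 5 min. AlphaScreen beads (10 ug/ml final) added 10 min; cleavage lowers signal.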
ClpP mod – qHTS Assay for Activators of ClpP | ATP-dependent Clp protease proteolytic subunit (Bacillus subtilis (strain 168)), P80244 | purified B. subtilis ClpP, FRET peptide cleavage, 20 min | Potency, µM (top dose mostly 57.5 µM), without a hit: at the top dose activity change, negative = active | 340,000 tested, 1.9% active | AID 651965, 2013; active = well fitted falling curve with a large enough effect; inconclusive = small, poorly fitted or top-dose-only effect; inactive = no such curve, though single readings can be large or run the other way; note: the source files actives as falling curves though it sought activators and does not explain the sign; nearly all actives have a fitted effect of over 65% in size
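ClpP 10 microg/mL final, pH 8 Tris/KCl buffer with BSA, glycerol, Tween-20; compound pinned in; FRET-FV substrate; RT 20 min; Ex320/Em430; ΔFRET vs ADEP 5.8 microM, DMSO, no enzyme.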
DT40 TDP1 no CPT – qHTS for Inhibitors of human tyrosyl-DNA phosphodiesterase 1 (TDP1): qHTS in cells in absence of CPT. DT40 Tdp1-/- hTDP1 cells, no CPT, ATP luminescence, 48 h. Potency, µM (doses to about 46.2 µM), inactives show top-dose activity change, negative = growth inhibition, hits mostly inhibitors. 420,000 tested, 15% active. AID 686978, 2013; note: % is set by controls: 0 for no effect and ±100 for the full control effect; nearly all actives have a fitted effect of over 55% in size
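Compound effects on proliferation are scored in DT40 Tdp1-/-;hTDP1 cells in the absence of CPT. ATP levels (CellTiter-Glo luminescence) are recorded after a ≥48 hr, 37 °C incubation.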
TDP1 cell CPT – DT40-hTDP1 cell growth loss with CPT; AID 686979; chicken DT40 Tdp1-/-;hTDP1 cells + 20 nM CPT, ATP luminescence, 48 h; Potency, µM (doses to about 46.2 µM), for the others: at the top dose activity change, negative = growth inhibition, hits mostly inhibitors; 420,000 tested, 12% active; note: % is set by controls: 0 for no effect and ±100 for the full control effect; nearly all actives have a fitted effect of over 55% in size
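Chicken DT40 Tdp1-/- cells stably complemented with human TDP1 were seeded at 400 cells/well in medium containing 20 nM camptothecin, exposed to pin-transferred compounds, and grown at 37 °C for at least 48 hr. Viability was read as ATP luminescence.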
ClpP validation – inhibits B. subtilis ClpP protease, hit validation | shares compounds with ClpP mod | purified B. subtilis ClpP, FRET-FV substrate cleavage, 20 min | Potency, µM (top dose mostly 57.5 µM), without a hit: top-dose activity change, negative = inhibition, hits mostly inhibitors | 470 tested, 40% active; note: % is set by controls: 0 for no effect and ±100 for the full control effect; nearly all actives have a fitted effect of over 70% in size
* = called active by the depositor; u = inconclusive; x = no result given. Unless noted, calls come from the whole dose curve; as a rule, active = well fitted curve in the direction sought with a large enough effect; inconclusive = small, poorly fitted or top-dose-only effect, or another doubt; inactive = no such curve, though single readings can be large; an effect the other way counts as inactive or inconclusive. Potency is the fitted concentration of half-maximal effect.

SMILES | TDP1 block | ClpP mod | DT40 TDP1 no CPT | TDP1 cell CPT | ClpP validation
O=S(=O)(Cc1ccc(Cl)cc1)c1ccccc1-c1nnc(-c2ccc(Cl)cc2)o1 | 4% | 64% | u | u | 27µM*
COc1ccc(CCNC(=O)c2cc(C)nc3c2c(C)nn3-c2ccc(C)cc2)cc1OC | 2% | -4% | u | u | x
CCC(=O)N1CCc2cc(S(=O)(=O)NC(C(=O)NCc3ccc(OC)cc3)C(C)C)ccc21 (centres undefined) | 0% | -1% | -4% | -17% | x
CCc1ccc(CNC(=O)Cn2nc(-c3ccccc3)ccc2=O)cc1 | 4% | 4µM* | -11% | -17% | -2%
COCCCNc1ncnc2c1[nH]c1ccccc12 | 7% | x | x | x | x
O=C(O)c1cccc(-n2cc(-c3cccc(C(F)(F)F)c3)cn2)c1 | x | -13% | -24% | -16% | x
Cc1ccc(-c2nnc(-c3ccccc3S(=O)(=O)Cc3ccc(Cl)cc3)o2)cc1 | 4% | 65% | 23µM* | u | 14µM*
Cc1[nH]nc(SCC(=O)N(C)c2ccccc2)c1[N+](=O)[O-] | 8% | -3% | 11% | 2% | x
O=C(O)CSc1nc2c(c(C(F)(F)F)n1)CCc1ccccc1-2 | 4% | x | -9% | -6% | x
Cc1nnc(NC(=O)c2oc3c(ccc4ccccc43)c2C)s1 | 4% | 8.9µM* | u | u | 31µM*
C[C@H](CO)N1C[C@H](C)[C@@H](CN(C)C(=O)Nc2ccc(F)cc2)Oc2cc(Br)ccc2S1(=O)=O | x | -3% | u | u | x
Cc1cc(S(=O)(=O)NC(C)c2nnc3ccccn23)ccc1Br (centres undefined) | 0% | -2% | 7% | -3% | x
Cc1nc(N2CCCC2)c2c(C(=O)Nc3ccc(C)c(Cl)c3)c(C)oc2n1 | 2% | 1% | u | u | x
O=C(NC1CCCCC1)c1ccc2c(c1)sc1nc(-c3ccc(F)cc3)cn12 | 5% | 10µM* | 15µM* | 13µM* | -8%
COC1CCC(C(=O)c2ccc3nc4c(cc3c2)CCCO4)CC1 (centres undefined) | 5% | x | x | x | x
c1ccc(-c2ccc(-c3csnn3)cc2)cc1 | 4% | 88% | -6% | 0% | -1%
CC(Nc1nc(N2CCN(S(C)(=O)=O)CC2)nc2ccccc12)c1ccccc1 (centres undefined) | 5% | 4µM* | u | u | 24µM*
COc1ccc(S(=O)(=O)N2CCCC2C(=O)Nc2nc3c(s2)CCCC3)cc1 (centres undefined) | 4% | 6.3µM* | u | 4% | 0%
COc1ccc(N(CC(=O)N2CCN(c3ccccc3)CC2)S(=O)(=O)c2c(C)nn(C)c2C)cc1 | 0% | 0% | u | 4% | x
COc1ccc(CCNc2nc(=S)[nH]c3cc(OC)c(OC)cc23)cc1OC | 5% | -7% | u | -29% | x
CC(Cc1ccccc1)NC(=O)CCNNC(=O)c1ccncc1 (centres undefined) | x | 1% | -29% | -27% | x
COc1ccc2nc3n(c(=O)c2c1)-c1cc2ccccc2cc1C(=O)NC3Cc1ccccc1 (centres undefined) | x | 5.6µM* | 21µM* | u | u
COc1cccc(-c2cn3c(n2)sc2cc(C(=O)NC4CCCCCC4)ccc23)c1 | -3% | 4µM* | u | u | 24µM*
